# Test results as given in PMC11006913.
# Numbering of substitutions follows the chain as printed.
# Assays:
# Assay in all cases: PBM; 200 nM protein, PBS
# Conditions in all cases: dsDNA, one strand shown
# [1] = target: HOXB4 (Homo sapiens, UniProt P17483 148-234, V174I)
# [2] = target: HOXD13 (Homo sapiens, UniProt P35453 263-343, T313R)
# [3] = target: T1, NKX2-4 (Homo sapiens, UniProt Q9H2Z4 175-261, P217L)
# T1 sequence: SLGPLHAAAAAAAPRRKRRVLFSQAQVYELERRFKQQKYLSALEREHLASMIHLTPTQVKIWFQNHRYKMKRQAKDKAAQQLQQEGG
# [4] = target: T2, NKX2-4 (Homo sapiens, UniProt Q9H2Z4 175-261, T231S)
# T2 sequence: T1 sequence with L43P, T57S
# [5] = target: T3, NKX2-4 (Homo sapiens, UniProt Q9H2Z4 175-261)
# T3 sequence: T1 sequence with L43P
# [6] = target: T4, NKX2-4 (Homo sapiens, UniProt Q9H2Z4 175-261, R246Q)
# T4 sequence: T1 sequence with L43P, R72Q
# [7] = target: T5, NKX2-6 (Homo sapiens, UniProt A6NCS4 118-204, F151L)
# T5 sequence: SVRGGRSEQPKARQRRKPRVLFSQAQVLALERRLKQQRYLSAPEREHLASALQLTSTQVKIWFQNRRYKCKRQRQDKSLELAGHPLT
# [8] = target: PITX2 (Homo sapiens, UniProt Q99697 72-157)
# HOXD13, sequence (P35453 263-343 T313R): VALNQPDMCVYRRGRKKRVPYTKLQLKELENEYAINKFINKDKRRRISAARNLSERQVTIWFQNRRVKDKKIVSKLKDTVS
# HOXB4, sequence (P17483 148-234 V174I): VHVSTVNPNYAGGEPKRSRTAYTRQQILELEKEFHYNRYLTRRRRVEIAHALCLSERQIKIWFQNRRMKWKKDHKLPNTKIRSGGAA
sequence,measurement,setting,value
TAATTGAA,binding signal,[1],"13.6 upbm affinity estimate (log intensity, higher = more binding, comparable within an allelic series)"
GCCCCCCA,binding signal,[2],"9.1 upbm affinity estimate (log intensity, higher = more binding, comparable within an allelic series)"
GAGCTGGC,binding signal,[3],"9.65 upbm affinity estimate (log intensity, higher = more binding, comparable within an allelic series)"
same,binding signal,[4],"9.66 upbm affinity estimate (log intensity, higher = more binding, comparable within an allelic series)"
same,binding signal,[5],"9.73 upbm affinity estimate (log intensity, higher = more binding, comparable within an allelic series)"
same,binding signal,[6],"9.66 upbm affinity estimate (log intensity, higher = more binding, comparable within an allelic series)"
ACGCTGCG,binding signal,[3],"9.63 upbm affinity estimate (log intensity, higher = more binding, comparable within an allelic series)"
same,binding signal,[4],"9.6 upbm affinity estimate (log intensity, higher = more binding, comparable within an allelic series)"
same,binding signal,[5],"9.57 upbm affinity estimate (log intensity, higher = more binding, comparable within an allelic series)"
same,binding signal,[6],"9.58 upbm affinity estimate (log intensity, higher = more binding, comparable within an allelic series)"
GTCCTGCA,binding signal,[7],"9.4 upbm affinity estimate (log intensity, higher = more binding, comparable within an allelic series)"
ACGGAAGG,binding signal,[8],"7.95 upbm affinity estimate (log intensity, higher = more binding, comparable within an allelic series)"
CGCGCGAG,binding signal,[2],"9.52 upbm affinity estimate (log intensity, higher = more binding, comparable within an allelic series)"
